We go through 38 molecules from PubChem BioAssay (EPA / NIEHS).

Usually AC50 stands for the midpoint of the concentration-response curve, whichever way the signal moves.

Where “and” joins values, the source holds several entries; their conditions need not be identical. Identical values can stand only once. More than one record can exist for a structure, and the calls need not agree. Calls of active or inactive are those of the source. How the source made its calls: active means hit-call score of the fitted dose curve at least 0.9, where 1 is the maximum; inactive means score below 0.9.

E-selectin (Homo sapiens), sequence (P16581 whole entry, looked up): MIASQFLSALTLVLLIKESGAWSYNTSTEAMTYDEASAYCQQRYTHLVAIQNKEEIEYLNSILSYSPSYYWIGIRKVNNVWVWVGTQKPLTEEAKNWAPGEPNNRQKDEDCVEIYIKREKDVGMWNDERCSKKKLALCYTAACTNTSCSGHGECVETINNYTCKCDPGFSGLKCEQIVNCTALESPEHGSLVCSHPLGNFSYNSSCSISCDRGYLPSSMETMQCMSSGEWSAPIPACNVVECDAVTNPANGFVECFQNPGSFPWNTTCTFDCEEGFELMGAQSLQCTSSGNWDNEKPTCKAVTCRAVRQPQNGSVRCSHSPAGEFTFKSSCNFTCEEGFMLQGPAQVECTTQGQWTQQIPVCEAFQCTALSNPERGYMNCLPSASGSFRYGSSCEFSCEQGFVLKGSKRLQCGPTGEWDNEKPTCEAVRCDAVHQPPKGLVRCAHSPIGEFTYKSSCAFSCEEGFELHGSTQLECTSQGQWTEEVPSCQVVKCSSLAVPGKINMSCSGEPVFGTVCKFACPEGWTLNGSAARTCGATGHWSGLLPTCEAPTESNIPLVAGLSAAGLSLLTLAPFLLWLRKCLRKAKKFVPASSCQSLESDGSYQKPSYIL

Read-out in this assay: E-selectin (Homo sapiens) (UniProt P16581)
As to the kind of experiment: BSK_SAg_Eselectin: BioMAP Diversity Plus: SAg Assay for Eselectin Biomarker Activity (AID 2283091). To be noted: primary human HUVEC with PBMC; actives raise or lower the signal. The procedure:
BSK_SAg is a cell-based, multiplexed-readout assay that uses umbilical vein endothelium and peripheral blood mononuclear cells, a human vascular primary cell co-culture, with measurements taken at 24 hours after chemical dosing in a 96-well plate.BSK_SAg_Eselectin is an assay component measured in the BSK_SAg assay. It measures E-selectin antibody related to regulation of gene expression using ELISA technology.Data from the assay component BSK_SAg_Eselectin was analyzed into 1 assay endpoint. This assay endpoint, BSK_SAg_Eselectin, was analyzed with bidirectional fitting relative to DMSO as the negative control and baseline of activity. Using a type of binding reporter, gain or loss-of-signal activity can be used to understand changes in the signaling as they relate to the gene SELE. Furthermore, this assay endpoint can be referred to as a primary readout, because this assay has produced multiple assay endpoints where this one serves a signaling function. To generalize the intended target to other relatable targets, this assay endpoint is annotated to the cell adhesion molecules intended target family, where the subfamily is selectins.
The levels of cell surface (or secreted, indicated by the prefix "s") biomarker endpoints were measured by ELISA. Overt cytotoxicity to cells in confluent adherent cultures (all systems other than the BT system) was assessed by measuring total protein levels using sulforhodamine B (SRB) staining in parallel cultures at the time of biomarker measurements, indicated as SRB endpoints. For proliferation assays for adherent cell types, individual cell types are cultured at sub-confluence and relative cell numbers quantified by SRB staining at time points optimized for each system (48 h: 3C and CASM3C systems; 72 h: BT and HDF3CGF systems; 96 h: SAg system). SRB was performed by staining cells with 0.1% SRB after fixation with 10% TCA and reading wells at 560 nm.Viability and proliferation of PBMC (T cells) was quantified by Alamar Blue reduction for the SAg and BT systems. For PBMC viability (referred to as PBMC Cytotoxicity within the assay endpoint names), cells were plated (75,000/well in a 96-well plate) and then chemical samples added for 1 h before addition of activators, SEB and TSST-1 (20 ng/mL final concentration each). Cells were incubated for 90 h. Then, Alamar Blue (20 uL/well) (Invitrogen, Cat DAL1100) was added for 6 h, and the plates were read with a fluorescence microplate reader at 546/580 nm (excitation/emission). For PBMC proliferation, cells were plated and activated as above but incubated for only 16 h prior to addition of Alamar Blue. Plates were read after 6 h.
For `CCCOC(=O)c1ccccc1C(=O)OCCC`, the outcome was inactive. In the case of `O=C1C=CC(=O)C=C1`, the AC50 was 30.7 µM (active) and 25.2 µM (active). As to `CC(C)CCCCCCCOC(=O)c1ccccc1C(=O)OCCCCCCCC(C)C`, the result was inactive. `COC(C)(C)CCC[C@H](C)C/C=C/C(C)=C/C(=O)OC(C)C`: the AC50 was 20 µM (active). Take `Oc1ccc(C2(c3ccc(O)cc3)c3ccccc3-c3ccccc32)cc1`: the half-maximal activity concentration (AC50) is 10.2 µM (active) and 7.86 µM (active). As to `O=c1c2ccccc2c(=O)c2c1cc(Cl)c1[nH]c3c([nH]c12)c(Cl)cc1c(=O)c2ccccc2c(=O)c13`, the result was inactive. Take `CC(C)(C)C(=O)CCl`: the AC50 was 20 µM (active).

Take `[Cd+2].[Cl-].[Cl-]`: the half-maximal activity concentration (AC50) is 32.2 µM (active) and 30.2 µM (active). Turning to `CC1(C)[C@H](C(=O)O[C@H](C#N)c2cccc(Oc3ccccc3)c2)[C@@H]1C=C(Br)Br`, the AC50 is 1.52 µM (active) and the result was inactive. Regarding `CC(=O)/C=C/c1ccccc1`, the result was inactive. With `CCc1cc(C)cc(CC)c1-c1c(OC(=O)C(C)(C)C)n2n(c1=O)CCOCC2`, the result was inactive. Regarding `O=P1(NCCCl)OCCCN1CCCl` (centres undefined), the result was inactive. Regarding `O=[N+]([O-])C=Cc1ccccc1`, the AC50 was 20 µM (active). With `CCCCCCCCCCCC#N`, the AC50 was 31.3 µM (active). Take `N#CCCCCC#N`: the result was inactive. For `CCC(C)c1cc([N+](=O)[O-])cc([N+](=O)[O-])c1OC(=O)C=C(C)C` (centres undefined), the AC50 was 8.28 µM (active). Consider `O=c1[nH]c(Cl)c(Cl)cc1Cl`, for which the result was inactive. Still for that read-out and setting: then `O=S(=O)(c1ccccc1)c1ccccc1`, with “inactive”; and `COCC(=O)N(c1c(C)cccc1C)N1CCOC1=O`, with “inactive”. With `CC(C)COP(=O)(OCC(C)C)OCC(C)C`, the outcome was inactive. As to `O=C(O)CCCc1ccc(N(CCCl)CCCl)cc1`, the AC50 is 31 µM (active) and 20 µM (active). `C=CC(=O)OCC(CC)CCCC` (centres undefined): the outcome was inactive. In the case of `C=CCN(CC=C)C(=O)C(Cl)Cl`, the outcome was inactive. As to `O=C(CCl)c1ccccc1`, the AC50 was 3.31 µM (active). On to `O=C1C(Cl)=C(Cl)C(=O)C(Cl)=C1Cl`, for which the AC50 was 25.9 µM (active). For `CC(C)(C)C(O)C(Oc1ccc(-c2ccccc2)cc1)n1cncn1` (centres undefined), the outcome was inactive. Consider `c1ccc(Nc2ccc3ccccc3c2)cc1`, for which the result was inactive.

As to `CNC(=O)Oc1cc(C)c(SC)c(C)c1`, the outcome was inactive. For the molecule `CCCC[N+](CCCC)(CCCC)CCCC`, the outcome was inactive. Consider `CC(C)(c1cc(Cl)c(O)c(Cl)c1)c1cc(Cl)c(O)c(Cl)c1`, for which the AC50 is 23.5 µM (active). Still for that read-out and setting: then `Nc1ccc(-c2ccc(N)c(N)c2)cc1N`, with 11.7 µM (active); and `CC(C)CCCCCCCOP(=O)(Oc1ccccc1)Oc1ccccc1`, with 24.4 µM (active).

For `O=[N+]([O-])O`, the result was inactive. Consider `COc1ccc(CO)cc1`, for which the result was inactive.

Turning to `O=[N+]([O-])c1ccc(Cl)cc1`, the result was inactive. As for `Cc1ccc(OP(=O)(Oc2ccc(C)cc2)Oc2ccc(C)cc2)cc1` (tested in a mixture with another compound), the AC50 is 20 µM (active). Regarding `Oc1cc(Cl)ccc1Cl`, the result was inactive. Take `Clc1ccc(-c2ccccc2)cc1`: the outcome was inactive.
